Experimental data reported in PubChem BioAssay (NCI).
Compounds without any hit were thinned out: in the full panel of roughly 83,000, 20% have a hit.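 Plates (96-well) were seeded with cells, treated with compound at one concentration, and incubated for 48 hours before percent growth was determined.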 A number with no mark means an inactive call. Calls of active or inactive are those of the source. The calls were made as follows: active = growth percent below 10; inactive = the rest.

Tested on: MALME-3M melanoma
Assay: NCI-60 one-dose screen, 48 h (100 = growth as untreated, 0 = no growth, -100 = all killed)
Settings: 10 µM

Which growth does the source give for `COc1cc(-c2cc(/C=C3\C(=O)Nc4cc(Cl)ccc43)[nH]n2)cc(OC)c1OC` here?
The growth was -22.9% (active).

`CCCCCCc1cc(N=Nc2ccc(S(=O)(=O)Nc3cc(C)nc(C)n3)cc2)c(O)cc1O` was tested. Which growth did it give?
Its growth is 93.1%.

Which growth does the source give for `N#CC1=C(Nc2ccccc2Cl)SC(c2ccccc2O)NC1=O` (centres undefined) here?
The growth was 116%.

`COc1cc(-c2nc(Nc3nc4ccccc4s3)[nH]c(=O)c2C#N)cc(OC)c1O` was tested. Which growth did it give?
Its growth is 118%.

For `CCCCCCCCCCCCCCCCCCOCC(COCCOCC[N+]1(CCCCCC(=O)[O-])CCCC1)Oc1ncccn1` (centres undefined), which growth is on record?
The growth was 82.9%.

Which growth does the source give for `COc1ccc(C2=NN(C(=O)c3ccc(S(C)(=O)=O)cc3)C(c3ccc(OC)c(OC)c3)C2)c(OC)c1` (centres undefined) here?
Its growth is 113%.

How did the growth turn out when `COc1ccccc1CNCCCN1C(=O)c2ccc3c4c(ccc(c24)C1=O)C(=O)N(CCCN)C3=O` was run?
Its growth is -94.1% (active).

For `Nc1nc(N)c(NC(=O)CNc2ccc(C(=O)O)cc2)c(N)n1`, which growth is on record?
Its growth is 112%.

How did the growth turn out when `c1ccc(CP(Cc2ccccc2)c2ccccc2)cc1` was run?
The growth was 82.3%.

`COC(=O)C1(C)Cc2cc(OC(C)=O)c(OC(C)=O)cc2N1` (centres undefined) was tested. Which growth did it give?
Its growth is 79.7%.

For `CC(=O)OCc1cc(-c2nc3ccccc3[nH]c2=O)nn1-c1ccc(Cl)cc1`, which growth is on record?
Its growth is 108%.

With `CC(=O)c1nc2ccccc2n1CCN1CCN(C)CC1` as the compound, how does the growth read?
The growth was 17.6%.

Which growth does the source give for `COc1ccc(-c2nn(-c3cccc(NC(=O)Nc4ccc(Cl)c(C(F)(F)F)c4)c3)cc2-c2ccncc2)cc1Cl` here?
Its growth is -8.87% (active).

For `COc1cc(C(=O)/C=C/c2cc(-c3cc(OC)c(OC)c(OC)c3)n[nH]2)cc(OC)c1OC`, which growth is on record?
Its growth is -56% (active).

`Cc1cccc(NC2=C(C#N)C(=O)NC3(CCCC3)S2)c1` was tested. Which growth did it give?
Its growth is 104%.

How did the growth turn out when `O=C1/C(=C\c2ccc(F)cc2)CN(C(=O)c2ccccc2)C/C1=C\c1ccc(F)cc1` was run?
Its growth is 8.3% (active).

How did the growth turn out when `COc1cc(-c2cc(/C=C3\C(=O)Nc4ccccc43)[nH]n2)cc(OC)c1OC` was run?
Its growth is 1.21% (active).

`COc1cc(/C=C\c2cc(OC)c(OC)c(OC)c2)cc(NS(=O)(=O)c2ccc(Cl)cc2)c1OC` was tested. Which growth did it give?
The growth was 71.9%.

Which growth does the source give for `S=C1SCC(c2ccccc2)S1` (centres undefined) here?
Its growth is 118%.

For `CCN(CC)Cc1cc(Nc2ccnc3cc(Cl)ccc23)ccc1OC`, which growth is on record?
Its growth is 110%.

How did the growth turn out when `COC(=O)C(C(C[N+](=O)[O-])c1ccccc1)=P(c1ccccc1)(c1ccccc1)c1ccccc1` (centres undefined) was run?
The growth was 96%.

With `O=S(=O)(NCCCNc1nccc(-c2c(-c3ccc(F)cc3)nc3sccn23)n1)c1ccc2ccccc2c1` as the compound, how does the growth read?
Its growth is 50.3%.

For `CC(=O)N1N=C(c2ccc(Cl)cc2)CC1c1sc(Cl)nc1Cl` (centres undefined), which growth is on record?
The growth was 94.8%.

For `O=c1[nH]c2ccc(Cl)cc2c2ccccc12`, which growth is on record?
The growth was 60.7%.

Which growth does the source give for `COc1ccc(NC2=NC(C)(CO)CS2)cc1` (centres undefined) here?
Its growth is 112%.

`N#Cc1ncc(Br)c(NC2CCCCCC2)n1` was tested. Which growth did it give?
The growth was 145%.

For `O=C(Nc1cccc(-n2cc(-c3ccncc3)c(-c3cc(O)cc(Cl)c3)n2)c1)Nc1ccc(Cl)c(C(F)(F)F)c1`, which growth is on record?
Its growth is -24.9% (active).

How did the growth turn out when `Nc1ncn(C2OC(CO)C(O)C2O)c(=O)n1` (centres undefined) was run?
The growth was 15.1%.

`O=C(Nc1nc(-c2ccccc2Cl)cs1)c1cc(-c2ccc(Cl)cc2)nc2ccc(Cl)cc12` was tested. Which growth did it give?
The growth was 41.5%.

With `Nc1c(C(=O)Nc2cccc(F)c2)sc2nc3c(cc12)C(=O)CCC3` as the compound, how does the growth read?
Its growth is 32.4%.

For `COc1ccc(-c2cc(/C=C3\C(=O)Nc4ccc(Cl)cc43)[nH]n2)cc1OC`, which growth is on record?
Its growth is 87.3%.

Which growth does the source give for `O=C1CC[C@@H]2CCCC[C@@H]2C1` here?
The growth was 98.8%.

For `COc1ccc2c(c1)O/C(=C\c1ccc([N+](=O)[O-])s1)C2=O`, which growth is on record?
Its growth is 80%.

For `Nc1nc(N)c2c(ccc3nccc32)[nH]1`, which growth is on record?
Its growth is 58.7%.

`Nc1cc2c(cc1Cl)-c1ccc([N+](=O)[O-])cc1/C2=N\O` was tested. Which growth did it give?
Its growth is 90.7%.

How did the growth turn out when `COc1cc(-c2cc(/C=C/C(=O)c3ccc4c(c3)OCO4)[nH]n2)cc(OC)c1OC` was run?
Its growth is 95.7%.

Which growth does the source give for `COc1ccc(Cl)cc1C(=O)Nc1nc2ccc(Cl)cc2s1` here?
The growth was 83.3%.

`Cc1cc2c(C)c3cc(C)c(N)cc3nc2cc1N` was tested. Which growth did it give?
Its growth is -3.24% (active).

`O=c1oc2cc(OS(=O)(=O)c3ccccc3)ccc2c2c1CCCCC2` was tested. Which growth did it give?
The growth was 66.7%.
